From PubChem BioAssay AID1159580 (chemical genetic matrix, 2015)
The campaign covered roughly 5,500 compounds. About 2,000 (36%) were called active. About 18% were inconclusive and are not listed. Rule as the data show it: active = normalized growth mostly below about 0.91 (no sharp cut-off); inconclusive = no clear call, values can overlap the other calls; inactive = mostly above about 0.92. This is one part of the list.

Experiment: chemical genetic growth profiling, strain panel (AID 1159580);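 also: tested at 20 µM; growth read once vehicle control cultures reached saturation at 30 °C; 1 = growth at the plate median or of vehicle wells; lower values mean less growth of the strain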
Details: growth OD

Measured: normalized growth

Cc1ncc([N+](=O)[O-])n1CCO
inactive: S. cerevisiae deletion strains, locus YJR075W, strain HOC1, hits give low values 1.01 | S. cerevisiae deletion strains, locus YKL009W, strain mrt4, hits give low values 0.969 | S. cerevisiae deletion strains, locus YKL068W, hits give low values 0.99 | S. cerevisiae deletion strains, locus YKL085W, strain MDH1 (second series), hits give low values 0.985 | S. cerevisiae deletion strains, locus YKL085W, strain MDH1, hits give low values 0.985 | S. cerevisiae deletion strains, locus YKL160W, strain elf1, hits give low values 0.955 | S. cerevisiae deletion strains, locus YKL190W, strain CNB1, hits give low values 0.99 | S. cerevisiae deletion strains, locus YKR001C, strain vps1, hits give low values 1 | S. cerevisiae deletion strains, locus YKR026C, strain gcn3, hits give low values 0.984 | S. cerevisiae deletion strains, locus YKR091W, strain srl3, hits give low values 0.962 | S. cerevisiae deletion strains, locus YLL001W, strain dnm1, hits give low values 0.926 | S. cerevisiae deletion strains, locus YLL026W, hits give low values 0.977 | S. cerevisiae deletion strains, locus YLL041C, strain sdh2, hits give low values 0.98 | S. cerevisiae deletion strains, locus YLR027C, strain aat2, hits give low values 0.98 | S. cerevisiae deletion strains, locus YLR039C, strain RIC1, hits give low values 0.972 | S. cerevisiae deletion strains, locus YLR058C, strain SHM2, hits give low values 0.97 | S. cerevisiae deletion strains, locus YLR102C, strain apc9, hits give low values 0.991 | S. cerevisiae deletion strains, locus YLR113W, strain HOG1, hits give low values 1.05 | S. cerevisiae deletion strains, locus YLR221C, strain rsa3, hits give low values 0.941 | S. cerevisiae deletion strains, locus YLR258W, strain gsy2, hits give low values 0.988 | S. cerevisiae deletion strains, locus YLR262C, strain YPT6 (second series), hits give low values 0.964 | S. cerevisiae deletion strains, locus YLR262C, strain YPT6, hits give low values 0.907 | S. cerevisiae deletion strains, locus YLR268W, strain sec22, hits give low values 1.08 | S. cerevisiae deletion strains, locus YLR320W, strain mms22, hits give low values 0.948 | S. cerevisiae deletion strains, locus YLR330W, strain CHS5, hits give low values 0.987 | S. cerevisiae deletion strains, locus YLR342W, strain FKS1 (second series), hits give low values 0.982 | S. cerevisiae deletion strains, locus YLR342W, strain FKS1, hits give low values 0.978 | S. cerevisiae deletion strains, locus YLR357W, strain rsc2, hits give low values 0.973 | S. cerevisiae deletion strains, locus YLR370C, strain arc18, hits give low values 0.972 | S. cerevisiae deletion strains, locus YLR371W, strain rom2, hits give low values 0.975 | S. cerevisiae deletion strains, locus YLR384C, strain iki3, hits give low values 0.982 | S. cerevisiae deletion strains, locus YLR418C, strain cdc73, hits give low values 0.991 | S. cerevisiae deletion strains, locus YML016C, strain PPZ1, hits give low values 0.986 | S. cerevisiae deletion strains, locus YML032C, strain rad52, hits give low values 1.01 | S. cerevisiae deletion strains, locus YML120C, strain ndi1, hits give low values 0.942 | S. cerevisiae deletion strains, locus YML124C, strain tub3, hits give low values 0.984 | S. cerevisiae deletion strains, locus YMR058W, strain fet3, hits give low values 0.983 | S. cerevisiae deletion strains, locus YMR078C, strain ctf18, hits give low values 0.976 | S. cerevisiae deletion strains, locus YMR125W, strain sto1, hits give low values 0.958 | S. cerevisiae deletion strains, locus YMR129W, hits give low values 0.98 | S. cerevisiae deletion strains, locus YMR205C, strain PFK2, hits give low values 0.936 | S. cerevisiae deletion strains, locus YMR223W, strain ubp8, hits give low values 0.952 | S. cerevisiae deletion strains, locus YMR231W, strain pep5, hits give low values 0.986 | S. cerevisiae deletion strains, locus YMR263W, strain SAP30, hits give low values 0.995 | S. cerevisiae deletion strains, locus YMR307W, strain GAS1, hits give low values 0.976 | S. cerevisiae deletion strains, locus YNL067W, strain RPL9B, hits give low values 0.994 | S. cerevisiae deletion strains, locus YNL071W, strain lat1, hits give low values 0.978 | S. cerevisiae deletion strains, locus YNL128W, strain TEP1, hits give low values 0.951 | S. cerevisiae deletion strains, locus YNL153C, strain GIM3, hits give low values 1.01 | S. cerevisiae deletion strains, locus YNL183C, strain NPR1, hits give low values 1.03 | S. cerevisiae deletion strains, locus YNL209W, strain ssb2, hits give low values 0.974 | S. cerevisiae deletion strains, locus YNL233W, strain BNI4, hits give low values 1.02 | S. cerevisiae deletion strains, locus YNL248C, strain rpa49, hits give low values 0.981 | S. cerevisiae deletion strains, locus YNL250W, strain rad50, hits give low values 0.975 | S. cerevisiae deletion strains, locus YNL271C, strain bni1, hits give low values 0.989 | S. cerevisiae deletion strains, locus YNL298W, strain CLA4, hits give low values 0.992 | S. cerevisiae deletion strains, locus YNL307C, strain MCK1, hits give low values 0.989 | S. cerevisiae deletion strains, locus YNL322C, strain KRE1 (second series), hits give low values 0.974 | S. cerevisiae deletion strains, locus YNL322C, strain KRE1, hits give low values 0.986 | S. cerevisiae deletion strains, locus YNR049C, strain mso1, hits give low values 0.96 | S. cerevisiae deletion strains, locus YNR052C, strain pop2, hits give low values 0.989 | S. cerevisiae deletion strains, locus YOL006C, strain TOP1, hits give low values 1 | S. cerevisiae deletion strains, locus YOL012C, strain htz1 0.99 | S. cerevisiae deletion strains, locus YOL147C, strain pex11, hits give low values 0.986 | S. cerevisiae deletion strains, locus YOR001W, strain rrp6, hits give low values 1 | S. cerevisiae deletion strains, locus YOR061W, strain CKA2, hits give low values 0.967 | S. cerevisiae deletion strains, locus YOR069W, strain VPS5, hits give low values 0.989 | S. cerevisiae deletion strains, locus YOR070C, strain gyp1, hits give low values 0.987 | S. cerevisiae deletion strains, locus YOR080W, strain dia2, hits give low values 0.977 | S. cerevisiae deletion strains, locus YOR083W, strain WHI5, hits give low values 0.954 | S. cerevisiae deletion strains, locus YOR106W, strain vam3, hits give low values 0.937 | S. cerevisiae deletion strains, locus YOR136W, strain idh2, hits give low values 0.984 | S. cerevisiae deletion strains, locus YOR144C, strain elg1, hits give low values 0.989 | S. cerevisiae deletion strains, locus YOR184W, strain ser1, hits give low values 0.998 | S. cerevisiae deletion strains, locus YOR231W, strain MKK1, hits give low values 1.06 | S. cerevisiae deletion strains, locus YOR265W, strain rbl2, hits give low values 0.985 | S. cerevisiae deletion strains, locus YOR270C, strain vph1, hits give low values 0.958 | S. cerevisiae deletion strains, locus YOR290C, strain snf2, hits give low values 0.91 | S. cerevisiae deletion strains, locus YOR316C, strain cot1, hits give low values 0.992 | S. cerevisiae deletion strains, locus YPL051W, strain arl3, hits give low values 0.978 | S. cerevisiae deletion strains, locus YPL055C, strain LGE1, hits give low values 0.974 | S. cerevisiae deletion strains, locus YPL078C, strain atp4, hits give low values 0.959 | S. cerevisiae deletion strains, locus YPL106C, strain sse1, hits give low values 0.943 | S. cerevisiae deletion strains, locus YPL240C, strain hsp82, hits give low values 0.983 | S. cerevisiae deletion strains, locus YPL241C, strain CIN2, hits give low values 0.982 | S. cerevisiae deletion strains, locus YPL256C, strain CLN2, hits give low values 1.1 | S. cerevisiae deletion strains, locus YPR119W, strain clb2, hits give low values 0.992 | S. cerevisiae deletion strains, locus YPR141C, strain kar3, hits give low values 0.982 | S. cerevisiae deletion strains, locus YPR163C, strain tif3, hits give low values 0.987 | S. cerevisiae deletion strains, locus YPR167C, strain met16, hits give low values 0.998 | S. cerevisiae deletion strains, strain wtn01, hits give low values 1.02 | S. cerevisiae strains, strain wild type, hits give low values 0.98
